Data from paper PMC11006913.
Where a chain is given by its changes, count along the chain named.

Tests used:
Assay in all cases: PBM; 200 nM protein, PBS
Settings in all cases: dsDNA, one strand shown
NKX2-5 [1] = biological target: NKX2-5 (Homo sapiens, UniProt P52952 125-210, R139K)
HOXC9 [2] = biological target: HOXC9 (Homo sapiens, UniProt P31274 178-260, K195R)
PAX4 [3] = biological target: T1, PAX4 (Homo sapiens, UniProt O43316 9-242, R200K)
T1 sequence: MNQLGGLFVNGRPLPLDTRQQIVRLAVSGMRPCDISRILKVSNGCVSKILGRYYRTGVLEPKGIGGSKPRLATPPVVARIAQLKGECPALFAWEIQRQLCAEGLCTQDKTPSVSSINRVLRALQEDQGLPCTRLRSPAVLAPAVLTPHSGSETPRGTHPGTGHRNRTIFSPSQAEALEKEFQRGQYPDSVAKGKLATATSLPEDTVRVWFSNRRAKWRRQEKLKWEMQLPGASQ

PAX4 [4] = biological target: T2, PAX4 (Homo sapiens, UniProt O43316 9-242)
T2 sequence: T1 sequence with K192R

HOXA2 [5] = biological target: HOXA2 (Homo sapiens, UniProt O43364 129-215, R185T)
HOXA2 (Homo sapiens, UniProt O43364 129-215, R185T), sequence (O43364 129-215 R185T): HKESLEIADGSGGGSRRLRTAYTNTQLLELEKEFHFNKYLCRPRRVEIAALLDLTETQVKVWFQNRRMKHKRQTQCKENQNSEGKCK

HOXC9 [6] = biological target: HOXC9 (Homo sapiens, UniProt P31274 178-260)
HOXC9 (Homo sapiens, UniProt P31274 178-260), sequence (P31274 178-260): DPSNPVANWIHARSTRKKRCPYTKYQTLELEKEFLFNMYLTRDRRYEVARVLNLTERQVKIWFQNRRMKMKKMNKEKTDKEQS

MSX2 [7] = biological target: MSX2 (Homo sapiens, UniProt P35548 130-214, R199I)
MSX2 (Homo sapiens, UniProt P35548 130-214, R199I), sequence (P35548 130-214 R199I): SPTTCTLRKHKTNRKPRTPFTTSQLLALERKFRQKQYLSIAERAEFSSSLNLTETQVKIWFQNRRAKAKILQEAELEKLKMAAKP

PAX4 [8] = biological target: T3, PAX4 (Homo sapiens, UniProt O43316 9-242, R200Q)
T3 sequence: T1 sequence with K192Q

HOXC9 [9] = biological target: HOXC9 (Homo sapiens, UniProt P31274 178-260, R193K)
HOXC9 (Homo sapiens, UniProt P31274 178-260, R193K), sequence (P31274 178-260 R193K): as the sequence (P31274 178-260) above, with R16K counted along it

HOXA2 [10] = biological target: HOXA2 (Homo sapiens, UniProt O43364 129-215, R185K)
HOXA2 (Homo sapiens, UniProt O43364 129-215, R185K), sequence (O43364 129-215 R185K): as the sequence (O43364 129-215 R185T) above, with T57K counted along it

PAX4 [11] = biological target: T4, PAX4 (Homo sapiens, UniProt O43316 9-242, F177V)
T4 sequence: T1 sequence with F169V, K192R

MSX2 [12] = biological target: MSX2 (Homo sapiens, UniProt P35548 130-214)
MSX2 (Homo sapiens, UniProt P35548 130-214), sequence (P35548 130-214): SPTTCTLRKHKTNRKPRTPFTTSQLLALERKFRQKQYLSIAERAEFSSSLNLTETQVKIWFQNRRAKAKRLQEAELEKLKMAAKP

PAX4 [13] = biological target: T5, PAX4 (Homo sapiens, UniProt O43316 9-242, F177Y)
T5 sequence: T1 sequence with F169Y, K192R

VAX1 [14] = biological target: VAX1 (Homo sapiens, UniProt Q5SQQ9 86-172)
VAX1 (Homo sapiens, UniProt Q5SQQ9 86-172), sequence (Q5SQQ9 86-172): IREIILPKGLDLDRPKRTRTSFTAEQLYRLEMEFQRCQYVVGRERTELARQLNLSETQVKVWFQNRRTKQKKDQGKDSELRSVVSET

HOXC9 [15] = biological target: HOXC9 (Homo sapiens, UniProt P31274 178-260, R222W)
HOXC9 (Homo sapiens, UniProt P31274 178-260, R222W), sequence (P31274 178-260 R222W): as the sequence (P31274 178-260) above, with R45W counted along it

MSX2 [16] = biological target: MSX2 (Homo sapiens, UniProt P35548 130-214, F161Y)
MSX2 (Homo sapiens, UniProt P35548 130-214, F161Y), sequence (P35548 130-214 F161Y): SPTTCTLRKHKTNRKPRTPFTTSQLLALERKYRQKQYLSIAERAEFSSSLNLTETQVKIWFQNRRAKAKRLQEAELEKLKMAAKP

VAX1 [17] = biological target: VAX1 (Homo sapiens, UniProt Q5SQQ9 86-172, T142I)
VAX1 (Homo sapiens, UniProt Q5SQQ9 86-172, T142I), sequence (Q5SQQ9 86-172 T142I): as the sequence (Q5SQQ9 86-172) above, with T57I counted along it

PAX4 [18] = biological target: T6, PAX4 (Homo sapiens, UniProt O43316 9-242, R227W)
T6 sequence: T1 sequence with K192R, R219W

HOXA2 [19] = biological target: HOXA2 (Homo sapiens, UniProt O43364 129-215, Y150S)
HOXA2 (Homo sapiens, UniProt O43364 129-215, Y150S), sequence (O43364 129-215 Y150S): as the sequence (O43364 129-215 R185T) above, with Y22S, T57R counted along it

NKX3-2 [20] = biological target: NKX3-2 (Homo sapiens, UniProt P78367 192-278, P234S)
NKX3-2 (Homo sapiens, UniProt P78367 192-278, P234S), sequence (P78367 192-278 P234S): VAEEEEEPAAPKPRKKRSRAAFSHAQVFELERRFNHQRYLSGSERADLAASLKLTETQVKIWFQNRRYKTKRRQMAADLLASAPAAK

HOXA2 [21] = biological target: HOXA2 (Homo sapiens, UniProt O43364 129-215)
HOXA2 (Homo sapiens, UniProt O43364 129-215), sequence (O43364 129-215): as the sequence (O43364 129-215 R185T) above, with T57R counted along it

VAX1 [22] = biological target: VAX1 (Homo sapiens, UniProt Q5SQQ9 86-172, K157R)
VAX1 (Homo sapiens, UniProt Q5SQQ9 86-172, K157R), sequence (Q5SQQ9 86-172 K157R): as the sequence (Q5SQQ9 86-172) above, with K72R counted along it

NKX2-5 [23] = biological target: NKX2-5 (Homo sapiens, UniProt P52952 125-210)
NKX2-5 (Homo sapiens, UniProt P52952 125-210), sequence (P52952 125-210): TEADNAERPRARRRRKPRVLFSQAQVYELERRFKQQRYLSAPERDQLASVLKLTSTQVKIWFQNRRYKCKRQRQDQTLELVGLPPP

NKX3-2 [24] = biological target: NKX3-2 (Homo sapiens, UniProt P78367 192-278)
NKX3-2 (Homo sapiens, UniProt P78367 192-278), sequence (P78367 192-278): as the sequence (P78367 192-278 P234S) above, with S43P counted along it

NKX2-4 [25] = biological target: T7, NKX2-4 (Homo sapiens, UniProt Q9H2Z4 175-261, T231S)
T7 sequence: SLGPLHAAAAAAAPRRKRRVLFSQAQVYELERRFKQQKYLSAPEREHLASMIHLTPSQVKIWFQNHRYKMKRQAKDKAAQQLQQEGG

NKX2-6 [26] = biological target: T8, NKX2-6 (Homo sapiens, UniProt A6NCS4 118-204, R150C)
T8 sequence: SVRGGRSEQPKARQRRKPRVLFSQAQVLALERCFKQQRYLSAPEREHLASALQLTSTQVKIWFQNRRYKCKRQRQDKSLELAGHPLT

NKX2-6 [27] = biological target: T9, NKX2-6 (Homo sapiens, UniProt A6NCS4 118-204)
T9 sequence: T8 sequence with C33R

NKX2-4 [28] = biological target: T10, NKX2-4 (Homo sapiens, UniProt Q9H2Z4 175-261, R246Q)
T10 sequence: T7 sequence with S57T, R72Q

NKX2-6 [29] = biological target: T11, NKX2-6 (Homo sapiens, UniProt A6NCS4 118-204, F151L)
T11 sequence: T8 sequence with C33R, F34L

NKX2-5 (Homo sapiens, UniProt P52952 125-210, R139K), sequence (P52952 125-210 R139K): as the sequence (P52952 125-210) above, with R15K counted along it
HOXC9 (Homo sapiens, UniProt P31274 178-260, K195R), sequence (P31274 178-260 K195R): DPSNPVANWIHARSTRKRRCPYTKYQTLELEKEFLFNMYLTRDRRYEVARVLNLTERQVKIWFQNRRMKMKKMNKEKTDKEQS

Sequence: AGCCCGGG
- binding signal (NKX2-5 [1]): 8.84 upbm affinity estimate (log intensity, higher = more binding, comparable within an allelic series)
- binding signal (HOXC9 [2]): 9.48 upbm affinity estimate (log intensity, higher = more binding, comparable within an allelic series)
- binding signal (PAX4 [3]): 9.12 upbm affinity estimate (log intensity, higher = more binding, comparable within an allelic series)
- binding signal (PAX4 [4]): 8.95 upbm affinity estimate (log intensity, higher = more binding, comparable within an allelic series)
- binding signal (HOXA2 [5]): 7.03 upbm affinity estimate (log intensity, higher = more binding, comparable within an allelic series)
- binding signal (HOXC9 [6]): 9.82 upbm affinity estimate (log intensity, higher = more binding, comparable within an allelic series)
- binding signal (MSX2 [7]): 9.38 upbm affinity estimate (log intensity, higher = more binding, comparable within an allelic series)
- binding signal (PAX4 [8]): 9.17 upbm affinity estimate (log intensity, higher = more binding, comparable within an allelic series)
- binding signal (HOXC9 [9]): 9.63 upbm affinity estimate (log intensity, higher = more binding, comparable within an allelic series)
- binding signal (HOXA2 [10]): 10.2 upbm affinity estimate (log intensity, higher = more binding, comparable within an allelic series)
- binding signal (PAX4 [11]): 9.12 upbm affinity estimate (log intensity, higher = more binding, comparable within an allelic series)
- binding signal (MSX2 [12]): 9.25 upbm affinity estimate (log intensity, higher = more binding, comparable within an allelic series)
- binding signal (PAX4 [13]): 9.07 upbm affinity estimate (log intensity, higher = more binding, comparable within an allelic series)
- binding signal (VAX1 [14]): 6.75 upbm affinity estimate (log intensity, higher = more binding, comparable within an allelic series)
- binding signal (HOXC9 [15]): 9.71 upbm affinity estimate (log intensity, higher = more binding, comparable within an allelic series)
- binding signal (MSX2 [16]): 9.37 upbm affinity estimate (log intensity, higher = more binding, comparable within an allelic series)
- binding signal (VAX1 [17]): 6.9 upbm affinity estimate (log intensity, higher = more binding, comparable within an allelic series)
- binding signal (PAX4 [18]): 9.13 upbm affinity estimate (log intensity, higher = more binding, comparable within an allelic series)
- binding signal (HOXA2 [19]): 10.4 upbm affinity estimate (log intensity, higher = more binding, comparable within an allelic series)
- binding signal (NKX3-2 [20]): 10.4 upbm affinity estimate (log intensity, higher = more binding, comparable within an allelic series)
- binding signal (HOXA2 [21]): 7.06 upbm affinity estimate (log intensity, higher = more binding, comparable within an allelic series)
- binding signal (VAX1 [22]): 6.72 upbm affinity estimate (log intensity, higher = more binding, comparable within an allelic series)
- binding signal (NKX2-5 [23]): 8.8 upbm affinity estimate (log intensity, higher = more binding, comparable within an allelic series)
- binding signal (NKX3-2 [24]): 10.3 upbm affinity estimate (log intensity, higher = more binding, comparable within an allelic series)

Sequence: CCGAGGTC
- binding signal (NKX2-5 [1]): 8.47 upbm affinity estimate (log intensity, higher = more binding, comparable within an allelic series)
- binding signal (HOXA2 [5]): 6.93 upbm affinity estimate (log intensity, higher = more binding, comparable within an allelic series)
- binding signal (HOXA2 [10]): 10.2 upbm affinity estimate (log intensity, higher = more binding, comparable within an allelic series)
- binding signal (HOXA2 [19]): 10.4 upbm affinity estimate (log intensity, higher = more binding, comparable within an allelic series)
- binding signal (HOXA2 [21]): 7.18 upbm affinity estimate (log intensity, higher = more binding, comparable within an allelic series)
- binding signal (NKX2-5 [23]): 8.66 upbm affinity estimate (log intensity, higher = more binding, comparable within an allelic series)

Sequence: GACACTTA
- binding signal (NKX2-5 [1]): 12.7 upbm affinity estimate (log intensity, higher = more binding, comparable within an allelic series)
- binding signal (NKX2-4 [25]): 12.8 upbm affinity estimate (log intensity, higher = more binding, comparable within an allelic series)
- binding signal (NKX2-6 [26]): 11.8 upbm affinity estimate (log intensity, higher = more binding, comparable within an allelic series)
- binding signal (NKX2-6 [27]): 13.6 upbm affinity estimate (log intensity, higher = more binding, comparable within an allelic series)
- binding signal (NKX2-4 [28]): 12.9 upbm affinity estimate (log intensity, higher = more binding, comparable within an allelic series)
- binding signal (NKX2-6 [29]): 11.1 upbm affinity estimate (log intensity, higher = more binding, comparable within an allelic series)
- binding signal (NKX3-2 [20]): 12.8 upbm affinity estimate (log intensity, higher = more binding, comparable within an allelic series)
- binding signal (NKX2-5 [23]): 12.6 upbm affinity estimate (log intensity, higher = more binding, comparable within an allelic series)
- binding signal (NKX3-2 [24]): 12.9 upbm affinity estimate (log intensity, higher = more binding, comparable within an allelic series)
